Screens (PubChem BioAssay)
FECH block: human FECH heme synthesis enzyme inhibition; purified FECH, Ni-mesoporphyrin absorbance 550 nm; calls only at 10 µM (by protocol); 20,000 compounds, 3.3% hits; AID 1671448;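 active = enzyme reaction rate more than 3 SD below the solvent-only control wells on the same plate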;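 note: lower slope than DMSO wells means FECH inhibition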
Calls only; - = inactive; + = active, no number. The sample as a whole holds a higher share of hits than the screen did.

SMILES	FECH block
c1cc(C2NCCc3[nH]cnc32)c2cc[nH]c2c1 (stereo unspecified)	-
CN1CCN(C)C2(CCN(c3ccc(Cl)cn3)CC2)C1	-
O=S1(=O)N(Cc2ccc(Cl)cc2)CCCN1Cc1ccccc1Cl	+
CCc1cnc(C)nc1NCc1cnc(C)cc1C	-
Cc1ccnc(CC(C)N(C)Cc2ccc(-c3ccn[nH]3)s2)c1 (stereo unspecified)	-
Cc1ccc(CN2CCCN(Cc3ccccc3C)S2(=O)=O)cc1	-
Cc1cccc(CN2CCCN(CC(=O)N3CCCC3)S2(=O)=O)c1	-
Cc1ccccc1CN1CCCN(Cc2ccc(Cl)cc2)S1(=O)=O	-
Cc1ccc(CN2CCCN(Cc3ccc(Cl)cc3)S2(=O)=O)cc1	+
Cc1ccc(CN2CCCN(CC(N)=O)S2(=O)=O)cc1	-
